Records with an inconclusive call do not appear. Active and inactive are the calls of the source. Rule for the calls, unless noted: active = hit-call score of the fitted dose curve at least 0.9, where 1 is the maximum; inconclusive = response in the unintended direction; inactive = score below 0.9.

Sequence of human Peroxisome Proliferator-activated Receptor alpha (PPARa), PPARA (gene 5465) (Q07869 whole entry, looked up): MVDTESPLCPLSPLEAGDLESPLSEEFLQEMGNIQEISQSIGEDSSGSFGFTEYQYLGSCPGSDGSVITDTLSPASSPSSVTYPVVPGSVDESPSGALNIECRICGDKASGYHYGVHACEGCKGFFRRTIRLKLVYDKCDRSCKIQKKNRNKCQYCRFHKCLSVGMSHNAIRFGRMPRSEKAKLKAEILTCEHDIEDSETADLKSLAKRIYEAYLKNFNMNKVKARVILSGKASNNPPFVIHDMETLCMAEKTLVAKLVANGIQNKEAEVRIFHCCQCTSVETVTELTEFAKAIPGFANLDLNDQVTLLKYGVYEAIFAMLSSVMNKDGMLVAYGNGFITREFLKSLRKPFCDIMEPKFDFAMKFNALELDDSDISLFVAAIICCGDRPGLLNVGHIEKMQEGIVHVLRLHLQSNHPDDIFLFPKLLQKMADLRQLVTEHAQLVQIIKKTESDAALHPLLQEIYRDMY

One test addresses human Peroxisome Proliferator-activated Receptor alpha (PPARa), PPARA (gene 5465) (UniProt Q07869). Briefly: ATG_PPARa_TRANS: Attagene TRANS-FACTORIAL HepG2 Assay for human Peroxisome Proliferator-activated Receptor alpha (PPARa) (AID 2283001).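 For AC50: potency for gain of reporter signal over DMSO so agonist or activator.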
Conditions: not given
The essentials:
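Exposure: 24 h, transiently transfected HepG2 cells. Endpoint: GAL4-UAS reporter mRNA, RT-PCR with capillary electrophoresis fluorescence. Baseline: DMSO; increases fitted.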
With `NCC(F)(F)C(F)(F)C(F)(F)C(F)(F)F`, the compound was called inactive.
`Cc1ncc([C@@H](CCCCCCc2ccc3c(n2)NCCC3)CC(=O)O)cn1`: the AC50 was 19.8 µM (active).
As to `Cc1nccn1-c1ccc(Sc2cccc(C3(C(N)=O)CCOCC3)c2)cc1`, the call was inactive.
Still for that read-out and setting: for `FC(F)=C(F)C(F)(F)C(F)(F)C(F)(F)C(F)(F)C(F)(F)C(F)(F)F` the value was “inactive”.
Same read-out and setting: for `FC(F)(F)C(F)(F)C(F)(F)C(F)(F)C(F)(F)C(F)(F)I` the value was “inactive”; for `OCC(CO)(CO)CO`, “inactive”; for `c1ccc2cc3ccccc3cc2c1`, “inactive”.
Still for that read-out and setting: the result for `C=CCc1cc(S(=O)(=O)c2ccc(O)c(CC=C)c2)ccc1O` reads “inactive”; that for `Cc1cccc(O)c1C`, “inactive”.
In the case of `OCCC(F)(F)C(F)(F)C(F)(F)C(F)(F)F`, the compound was called inactive.
In the case of `O=S(=O)(O)CCC(F)(F)C(F)(F)C(F)(F)C(F)(F)C(F)(F)C(F)(F)F`, the result was inactive.
Turning to `C[C@@H](Oc1ccc(CNC(=O)c2cccnc2Oc2ccc3c(c2)OCO3)c(F)c1)C(=O)O`, the compound was classed as inactive.
On to `O=C(Cl)C(F)(F)C(F)(F)C(F)(F)C(=O)Cl`, for which the call was inactive.
`O=C(O)c1ccc2c(c1)nc(C(=O)NC1CCN(C3CC3)CC1)n2Cc1cc(-c2ccc(Cl)s2)on1`: the compound was classed as inactive.
The same measure, in the same setting: for `OCc1c[nH]c2ccccc12` the value was “inactive”; for `S=P(N1CC1)(N1CC1)N1CC1`, “inactive”.
Still for that read-out and setting: for `CCN(CC)C(=S)SSC(=S)N(CC)CC` the value was “inactive”; for `O=S1(=O)CCCO1`, “inactive”.
Still for that read-out and setting: the result for `CC(C)c1nnc2ccc(-c3ocnc3-c3cc(F)ccc3F)cn12` reads “inactive”; that for `CCCCCCCC1CCC(=O)O1` (configuration not stated), “inactive”.
Consider `CCn1nc(C)c2c1C(=O)NCC(c1ccc(O)cc1)=N2`, for which the compound was classed as inactive.
For `O=C(N[C@H](CO)[C@H](O)c1ccc([N+](=O)[O-])cc1)C(Cl)Cl`, the call was inactive.
The same measure, in the same setting: the result for `NNC(=O)c1ccncc1` reads “inactive”; that for `O=C(O)CO`, “inactive”; that for `O=S(=O)(O)c1ccc(N=Nc2c(O)ccc3cc(S(=O)(=O)O)ccc23)cc1`, “inactive”.
Same read-out and setting: for `CCCCN1C(=O)[C@@H]([C@H](O)C2CCCCC2)NC(=O)C12CCN(Cc1ccc(Oc3ccc(C(=O)O)cc3)cc1)CC2` the value was “inactive”.
The same measure, in the same setting: for `Cn1cc[nH]c1=S` the value was “inactive”.
With `C[Si](C)(C)C(F)(F)C(F)(F)C(F)(F)F`, the compound was classed as inactive.

In another test the target is human Peroxisome Proliferator-activated Receptor delta (PPARd), PPARD (gene 5467) (UniProt Q03181). Description: ATG_PPARd_TRANS: Attagene TRANS-FACTORIAL HepG2 Assay for human Peroxisome Proliferator-activated Receptor delta (PPARd) (AID 2283002).
Sequence of human Peroxisome Proliferator-activated Receptor delta (PPARd), PPARD (gene 5467) (Q03181 whole entry, looked up): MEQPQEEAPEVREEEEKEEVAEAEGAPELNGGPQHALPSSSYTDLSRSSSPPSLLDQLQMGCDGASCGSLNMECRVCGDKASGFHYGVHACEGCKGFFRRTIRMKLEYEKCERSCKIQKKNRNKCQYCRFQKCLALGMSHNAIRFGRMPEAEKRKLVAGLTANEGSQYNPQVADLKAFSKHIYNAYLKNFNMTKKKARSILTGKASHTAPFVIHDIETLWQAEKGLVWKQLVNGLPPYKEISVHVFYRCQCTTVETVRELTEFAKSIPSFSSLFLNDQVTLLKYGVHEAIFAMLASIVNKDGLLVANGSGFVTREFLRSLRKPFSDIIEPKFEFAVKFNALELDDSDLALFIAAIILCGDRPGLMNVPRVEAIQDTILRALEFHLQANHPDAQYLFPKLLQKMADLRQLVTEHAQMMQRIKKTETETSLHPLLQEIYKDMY
Conditions: not given
A digest of the protocol:
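HepG2 cells transiently transfected with multiplexed GAL4-UAS reporter units and exogenous chimeric NR-Gal4 proteins; 24 h compound exposure. Reporter mRNA measured by RT-PCR, 6-FAM labelling, HpaI digestion and capillary electrophoresis; gain of signal versus DMSO.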
As for `NCC(F)(F)C(F)(F)C(F)(F)C(F)(F)F`, the compound was called inactive.
With `Cc1ncc([C@@H](CCCCCCc2ccc3c(n2)NCCC3)CC(=O)O)cn1`, the result was inactive.
Still for that read-out and setting: for `Cc1nccn1-c1ccc(Sc2cccc(C3(C(N)=O)CCOCC3)c2)cc1` the value was “inactive”.
Still for that read-out and setting: for `FC(F)=C(F)C(F)(F)C(F)(F)C(F)(F)C(F)(F)C(F)(F)C(F)(F)F` the value was “inactive”; for `FC(F)(F)C(F)(F)C(F)(F)C(F)(F)C(F)(F)C(F)(F)I`, “inactive”.
The same measure, in the same setting: the result for `OCC(CO)(CO)CO` reads “inactive”; that for `c1ccc2cc3ccccc3cc2c1`, “inactive”.
Take `C=CCc1cc(S(=O)(=O)c2ccc(O)c(CC=C)c2)ccc1O`: the result was inactive.
As for `Cc1cccc(O)c1C`, the compound was called inactive.
Still for that read-out and setting: for `OCCC(F)(F)C(F)(F)C(F)(F)C(F)(F)F` the value was “inactive”.
Still for that read-out and setting: for `O=S(=O)(O)CCC(F)(F)C(F)(F)C(F)(F)C(F)(F)C(F)(F)C(F)(F)F` the value was “inactive”; for `C[C@@H](Oc1ccc(CNC(=O)c2cccnc2Oc2ccc3c(c2)OCO3)c(F)c1)C(=O)O`, “inactive”.
On the same count and under the same terms, for `O=C(Cl)C(F)(F)C(F)(F)C(F)(F)C(=O)Cl` the value was “inactive”; for `O=C(O)c1ccc2c(c1)nc(C(=O)NC1CCN(C3CC3)CC1)n2Cc1cc(-c2ccc(Cl)s2)on1`, “inactive”; for `OCc1c[nH]c2ccccc12`, “inactive”.
Regarding `S=P(N1CC1)(N1CC1)N1CC1`, the compound was classed as inactive.
Still for that read-out and setting: the result for `CCN(CC)C(=S)SSC(=S)N(CC)CC` reads “inactive”; that for `O=S1(=O)CCCO1`, “inactive”.
On the same count and under the same terms, the result for `CC(C)c1nnc2ccc(-c3ocnc3-c3cc(F)ccc3F)cn12` reads “inactive”.
Still for that read-out and setting: the result for `CCCCCCCC1CCC(=O)O1` (configuration not stated) reads “inactive”.
`CCn1nc(C)c2c1C(=O)NCC(c1ccc(O)cc1)=N2`: the compound was classed as inactive.
On the same count and under the same terms, for `O=C(N[C@H](CO)[C@H](O)c1ccc([N+](=O)[O-])cc1)C(Cl)Cl` the value was “inactive”.
For `NNC(=O)c1ccncc1`, the compound was classed as inactive.
The same measure, in the same setting: for `O=C(O)CO` the value was “inactive”; for `O=S(=O)(O)c1ccc(N=Nc2c(O)ccc3cc(S(=O)(=O)O)ccc23)cc1`, “inactive”; for `CCCCN1C(=O)[C@@H]([C@H](O)C2CCCCC2)NC(=O)C12CCN(Cc1ccc(Oc3ccc(C(=O)O)cc3)cc1)CC2`, “inactive”.
Still for that read-out and setting: the result for `Cn1cc[nH]c1=S` reads “inactive”; that for `C[Si](C)(C)C(F)(F)C(F)(F)C(F)(F)F`, “inactive”.

Read-out in a further test: Intercellular Adhesion Molecule 1 (ICAM1), ICAM1 (gene 3383)
Description: BSK_3C_ICAM1: BioMAP Diversity Plus: 3C Assay for Intercellular Adhesion Molecule 1 (ICAM1) Biomarker Activity (AID 2283003; active = hit-call score of the fitted dose curve at least 0.9, where 1 is the maximum; inactive = score below 0.9). To be noted: primary human endothelial cells (HUVEC); actives raise or lower the signal. A digest of the protocol: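 Using DMSO as baseline, bidirectional curve fitting was applied to ICAM-1 ELISA signals from HUVEC in the 3C system, measured 24 h after compound addition.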
In the case of `FC(F)(F)C(F)(F)C(F)(F)C(F)(F)C(F)(F)C(F)(F)I`, the outcome was inactive.
Same read-out and setting: for `OCC(CO)(CO)CO` the value was “inactive”.
Still for that read-out and setting: the result for `c1ccc2cc3ccccc3cc2c1` reads “inactive”.
On the same count and under the same terms, the result for `O=C(O)c1ccc2c(c1)nc(C(=O)NC1CCN(C3CC3)CC1)n2Cc1cc(-c2ccc(Cl)s2)on1` reads “inactive”; that for `OCc1c[nH]c2ccccc12`, “inactive”; that for `S=P(N1CC1)(N1CC1)N1CC1`, “inactive”.
With `CCCCCCCC1CCC(=O)O1` (configuration not stated), the outcome was inactive.
Same read-out and setting: for `CCn1nc(C)c2c1C(=O)NCC(c1ccc(O)cc1)=N2` the value was “inactive”; for `NNC(=O)c1ccncc1`, “inactive”; for `Cn1cc[nH]c1=S`, “inactive”.
For `C[Si](C)(C)C(F)(F)C(F)(F)C(F)(F)F`, the outcome was inactive.

The values above are taken from PubChem BioAssay (EPA / NIEHS).
